RORgamma inh = inhibitors of mouse ROR gamma transcriptional activity; AID 2551; hit rate 5.4% among 310,000; Potency, µM (doses to about 53.6 µM), for inactives: at the top dose activity change, negative = inhibition, most hits filed as inhibitors; Drosophila S2 Gal4-RORgamma UAS-luciferase reporter, 20 h; P51450; also: % is scaled to controls: 0 for no effect and ±100 for the full control effect; nearly all actives have a fitted effect of over 60% in size
Target sequence (P51450 whole entry, looked up, the tested form may be a part): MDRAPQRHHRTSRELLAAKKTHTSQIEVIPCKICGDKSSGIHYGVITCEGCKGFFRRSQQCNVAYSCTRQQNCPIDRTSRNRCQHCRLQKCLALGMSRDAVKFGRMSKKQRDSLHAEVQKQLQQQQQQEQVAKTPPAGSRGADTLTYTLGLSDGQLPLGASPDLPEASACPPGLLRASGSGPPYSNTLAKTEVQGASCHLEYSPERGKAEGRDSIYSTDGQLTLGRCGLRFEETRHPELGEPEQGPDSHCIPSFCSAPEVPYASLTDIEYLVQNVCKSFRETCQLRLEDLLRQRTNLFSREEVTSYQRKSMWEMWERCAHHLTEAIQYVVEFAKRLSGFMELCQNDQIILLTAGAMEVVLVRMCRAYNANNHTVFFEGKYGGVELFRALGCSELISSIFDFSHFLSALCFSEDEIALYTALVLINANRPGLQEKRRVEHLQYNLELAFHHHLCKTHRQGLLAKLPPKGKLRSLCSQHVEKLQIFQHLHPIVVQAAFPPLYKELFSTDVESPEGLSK
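ROR gamma transcriptional activity was tracked as Gal4-UAS luciferase output in stably transfected Drosophila Schneider cells, with compound added 1 hr before 700 uM copper sulfate induction and a 20 hr ambient-temperature incubation.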
ATXN2 expr inh = inhibitors of ATXN2 expression. HEK-293 ATXN2-luciferase reporter, luminescence, 24 h. Potency, µM (series often up to 57 µM), without a hit: top-dose activity change, negative = inhibition, usual class: inhibitors. hit rate 0.72% among 360,000; also: % is scaled to controls: 0 for no effect and ±100 for the full control effect; nearly all actives have a fitted effect of over 55% in size
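ATXN2-luciferase reporter cells (luciferase flanked by upstream and downstream ATXN2 gene portions) were treated 24 h at 37 °C with compounds at up to 57 uM. SteadyGlo luminescence gave expression; GF-AFC fluorescence gave viability.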
VP16 counter = Gal4-VP16 reporter inhibition counter-screen. AID 2546. hit rate 3.5% among 310,000. Drosophila S2 Gal4-VP16 UAS-luciferase, luminescence, 20 h. Potency, µM (doses to about 53.6 µM), for the others: at the highest dose activity, negative = inhibition, most hits filed as inhibitors;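 also: Gal4-VP16 expression switched on by copper sulfate through the metallothionein promoter; % is scaled to controls: 0 for no effect and ±100 for the full control effect; nearly all actives have a fitted effect of over 50% in size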
TGFb SMAD3 inh = blocks TGF-b signaling | AID 588855 | Potency, µM (series often up to 46.1 µM), without a hit: at the highest dose activity, negative = inhibition, actives largely listed as inhibitors | HepG2 CAGA-GFP TGF-b/SMAD3 reporter, GFP fluorescence, 18 h; TGF-beta stimulated, 500 pg/mL final | hit rate 1.2% among 410,000; also: % is scaled to controls: 0 for no effect and ±100 for the full control effect; nearly all actives have a fitted effect of over 65% in size
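Inhibition was scored as loss of TGF-beta-induced (500 pg/mL final, 18 hours, 37 degrees C) GFP in HEPG2 cells carrying a CAGA-GFP reporter, in DMEM with 1% FBS. Well GFP was summed per cell; Activity was normalised to unstimulated and stimulated DMSO wells, then concentration-response fitting.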
S2 tox = reduces viability in counter-screen for ATXN expression inhibitors | S2 cells (HEK-293 line with an ATXN2-luciferase reporter) viability, CellTiter-Fluor protease fluorescence, 24 h | Potency, µM (top dose mostly 56.7 µM), hits mostly cytotoxic | hit rate 0.49% among 400,000; also: nearly all actives have a fitted effect of over 40% in size
HepG2 tox = HepG2 cytotoxicity, counter-screen for TGF-b inhibitors; HepG2 CAGA-GFP viability, ATP luminescence, 18 h; Potency, µM (titrated, usually from 46.1 µM), without a hit: top-dose activity change, negative = cytotoxicity, most hits filed as cytotoxic; hit rate 0.76% among 410,000
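HepG2 CAGA-GFP cells (1000/well, DMEM with 1% FBS) received compound, then TGF-beta at 500 pg/mL final, and were incubated 18 hours at 37 degrees C. Viability was read by CellTiter-Glo luminescence. Media-only wells were set as complete cell-killing and DMSO as no toxicity.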
* marks the source's active call; other numbers are inactive results; i = inactive; ? = inconclusive; . = no result shown; [ ] = dose if it differs, or a comment. Hits are enriched below; roughly 6.1% of the tested compounds scored in any of these assays. Calls follow the shape of the dose curve; as a rule, active = well fitted curve in the direction sought with a large enough effect; inconclusive = small, poorly fitted or top-dose-only effect, or another doubt; inactive = no such curve, though single readings can be large; an effect the other way counts as inactive or inconclusive. Potency is read from the fitted curve at half-maximal effect.

SMILES	RORgamma inh	ATXN2 expr inh	VP16 counter	TGFb SMAD3 inh	S2 tox	HepG2 tox
COc1cc(-c2nc(-c3ccc4c(c3)-c3ccccc3S4(=O)=O)c(-c3ccccc3)[nH]2)cc(OC)c1O	?	4%	4.5µM*	-16%	?	-23%
Cn1c(-c2sc3cc(C(F)(F)F)cnc3c2-c2cccs2)n[nH]c1=S	2.8µM*	1%	-7%	-17%	i	-10%
COc1ccc(N2CCC(CNC(=S)Nc3cccc(C)c3)C2)cc1 (stereo not given)	4µM*	-6%	5µM*	-20%	i	-27%
CSc1nnc(-c2ccccc2)o1	-11%	17%	0%	1%	i	2%
Cc1nn(C)c2c1c(C(F)(F)F)cc(=O)n2Cc1cccc(Br)c1	.	3%	.	0%	i	4%
COc1ccc(CNC(=O)c2cc(=O)[nH]c3ccc(S(=O)(=O)N4CCCC4)cc23)c(OC)c1	.	.	.	-19%	.	2%
Cc1ccc2[nH]c3c(=S)nc[nH]c3c2c1	13µM*	9%	?	?	i	-16%
O=C(CSc1nnc(SCc2ccccc2)s1)N/N=C/c1c[nH]c2ccccc12	8.9µM*	4%	?	-17%	i	-16%
COc1ccc(CCNC(=S)Nc2cc(C)cc(C)c2)cc1	7.1µM*	-2%	13µM*	11%	i	-34%
COc1cc(OC)nc(Nc2nc(C(N)Cc3ccc(Cl)cc3)cs2)n1 (stereo not given)	.	32µM*	.	?	.	11µM*
Cc1ccccc1C(=O)NC(C)c1nnc2n1CCN(Cc1ccnc3ccccc13)CC2 (stereo not given)	.	.	.	.	i	.
O=C(N/N=C/c1ccncc1)c1sc2ccccc2c1Cl	?	.	?	?	?	-40%
COc1ccc(NC(=O)CN(c2ccc(C)cc2)S(=O)(=O)c2c(C)nn(C)c2C)cc1OC	16µM*	-1%	?	-5%	i	-1%
Cc1ccccc1NC(=S)NCc1cccs1	?	1%	?	-2%	i	0%
COc1ccc(/C=N/NC(=S)NCCc2ccccc2)cc1	3.5µM*	.	7.9µM*	?	i	-64%
COc1cc2nc(CC(O)c3nc4cc(OC)c(OC)cc4[nH]3)[nH]c2cc1OC (stereo not given)	.	.	.	1%	.	6%
OC(c1ccccc1)(c1nc(-c2ccccc2)cs1)C(F)(F)F (stereo not given)	.	0%	.	?	?	-109%
O=S(=O)(c1cccc(NC(=S)N2CCN(c3cccc(Cl)c3)CC2)c1)C(F)F	13µM*	-15%[11.3 µM]	?	0%	i	5%
CN(C)CCCNC(=O)c1cc2sc3ccccc3c2s1	-20%	-33%	-1%	0%	.	20µM*
Cc1[nH]n(-c2ccc([N+](=O)[O-])cc2)c(=O)c1C=NCCN1CCN(C(=O)c2ccc(F)cc2)CC1	18%	4%	0%	22%	i	-2%
O=c1c(-c2ccc(Cl)cc2)nc2cnc(N3CCNCC3)nc2n1Cc1cccs1	-11%	.	?	.	.	.
CCOC(=O)c1c(NC(=O)COc2ccc(C)cc2C(C)(C)C)sc2c1CCC(C)C2 (stereo not given)	.	.	.	4%	.	1%
CCOC(=O)C1(Cc2ccccc2)CCN(Cc2nccn2CC)CC1	7.9µM*	-14%	?	-24%	i	-11%
O=[N+]([O-])c1ccc(Nc2nc(N/N=C\c3ccc4c(c3)OCO4)nc(N3CCCCC3)n2)cc1	4.5µM*	-2%	?	6%	?	1%
O=C(Nc1ccc(Cc2ccncc2)cc1)c1ccc(S(=O)(=O)N2CCOCC2)cc1	-41%	-19%	7.1µM*	5%	i	-28%
SMILES	RORgamma inh	ATXN2 expr inh	VP16 counter	TGFb SMAD3 inh	S2 tox	HepG2 tox
Cc1ccc(CNC(=O)C(=O)NCC(c2ccco2)S(=O)(=O)c2ccccc2)cc1 (stereo not given)	.	.	.	0%	.	-32%
Cc1ccc(/C=N/NC(=O)c2c(-c3ccccc3)noc2C)c(O)c1	3.2µM*	.	3.2µM*	.	.	.
CCCOC(=O)c1ccc(-c2c(C)noc2-c2ccc(OC)cc2O)o1	3%	-17%	-20%	16µM*	i	13µM*
C/C(CC(=O)Nc1ccc(Cl)c(Cl)c1)=N\NC(N)=S	5.6µM*	-15%	11µM*	-29%	i	-29%
CC1=NN(C(=O)COc2ccccc2C)C(O)(c2ccc(Cl)cc2)C1 (stereo not given)	14µM*	-21%	7.9µM*	?	i	-30%
CCN(CC)CCNC(=O)c1ccc2c(=O)n3nc(Nc4ccccc4OC)sc3nc2c1	.	16µM*	.	?	?	-75%
Cc1cccc(NC(=S)N2CCCCCC2)c1	?	3%	?	-7%	i	-11%
O=C(Nc1nccs1)c1cc(Cl)ccc1[N+](=O)[O-]	13µM*	2%	?	3%	i	-5%
CCc1ccc(Cc2cnc(NC(=O)C3=NCCN3)s2)cc1	7.1µM*	-15%	?	0%	i	1%
O=C(O)c1ccc(/C=N/NC(=O)c2ccc3c(c2)OCCO3)cc1	?	.	-26%	1%	i	-13%
O=C(NCCc1ccccc1)c1cc2sccc2n1Cc1ccc(F)cc1	.	-10%	.	?	i	-33%
CCc1c(C)c2ccccc2[nH]c1=O	.	.	.	11%	.	-4%
CCc1ccc(NC(=O)c2ccc(CN3C(=O)C(C)=C(c4ccc(C)cc4)S3(=O)=O)cc2)cc1	.	.	.	0%	.	-7%
CCCCn1c(=S)[nH]c2c(oc3ccc(Cl)cc32)c1=O	1.1µM*	.	?	.	.	.
CC(=O)Nc1ccc2c(c1)Cc1cc(N3C(=O)C=CC3=O)ccc1-2	.	?	.	16µM*	?	-72%
CC(C)C[C@H](NC(=O)c1nc[nH]c1C(=O)NC(c1ccccc1)c1ccccc1)C(=O)OC(C)(C)C	0.71µM*	?	3.5µM*	?	?	0%

Screens: PubChem, National Center for Advancing Translational Sciences (NCATS)
